The record followed here is the antibiotic and cytotoxicity screens of Wong et al. (2023).

Molecules are shown by their SMILES. In all, about 39,000 compounds went through this assay and about 3,300 (8.5%) were called active. Many of the other results were omitted from the sample, so actives are more common in it than they were.

The subject of this experiment is HepG2. The experiment in a line: cytotoxicity call (relative viability < 0.9). To be noted: 10 µM.
For `C[C@@H]1CN([C@@H](C)CO)C(=O)c2cccc(NC(=O)CCCCCC(=O)Nc3ccccc3N)c2O[C@@H]1CN(C)C(=O)Nc1ccc(C(F)(F)F)cc1`, the cytotoxicity call was “inactive”.
The result for `C[C@@H]1CCCCO[C@H](CN(C)S(=O)(=O)c2ccc(Cl)cc2)[C@@H](C)CN([C@@H](C)CO)C(=O)c2cc(NS(=O)(=O)c3ccc(F)cc3)ccc2O1` reads “inactive”.
In the case of `O=C(N[C@H](c1ccc(F)cc1)c1ccc2ccccc2n1)C1CCN(Cc2ccc(Oc3ccccc3)cc2)CC1`, the cytotoxicity call is “active”.
Under `Cc1ccc(C(=O)C(C)CN2CCCCC2)cc1.Cl` (stereo unspecified) stands “inactive”.
Consider `C[C@H]1CN([C@@H](C)CO)C(=O)c2cccc(NC(=O)Nc3ccc(F)cc3)c2O[C@H]1CN(C)Cc1ccc(C(=O)Nc2ccccc2N)cc1`, for which the cytotoxicity call was “active”.
The result for `C[C@@H]1CN([C@H](C)CO)C(=O)c2cc(NC(=O)CCC(F)(F)F)ccc2O[C@H]1CN(C)Cc1ccc(C(=O)Nc2ccccc2N)cc1` reads “inactive”.
With `Cc1noc(C)c1S(=O)(=O)Nc1ccc2c(c1)C(=O)N([C@H](C)CO)C[C@H](C)[C@H](CN(C)C(=O)Nc1cccc3ccccc13)OCCCC[C@@H](C)O2`, the cytotoxicity call was “inactive”.
Under `COc1cccc(S(=O)(=O)Nc2ccc3c(c2)[C@@H]2C[C@@H](CC(=O)NCc4cccc(F)c4)O[C@@H](CO)[C@@H]2O3)c1` stands “inactive”; under `O=C(C[C@@H]1C[C@@H]2c3cc(NS(=O)(=O)c4ccc(F)cc4)ccc3O[C@@H]2[C@H](CO)O1)NCc1ccccc1`, “inactive”; under `Cc1cc(C(=O)Nc2cccc3c2O[C@@H](CN(C)C(=O)NC2CCCCC2)[C@H](C)CN([C@H](C)CO)C3=O)n(C)n1`, “inactive”.
For the molecule `NC(=O)Cn1c(=O)c2ccccc2n(CC(N)=O)c1=O`, the cytotoxicity call was “inactive”.
The result for `COCC(=O)N1C[C@H](C)[C@H](OC)CN(C)C(=O)c2cc(NC(=O)c3ccc(F)cc3)ccc2OC[C@@H]1C` reads “inactive”; that for `COc1cc(CO)cc(I)c1O[C@H]1C=C(C(=O)NCCO)C[C@@H](NC2CCCCCC2)[C@@H]1O`, “active”.
Regarding `COc1cccc(C#Cc2ccc3c(c2)O[C@@H](CN(C)C(C)=O)[C@H](C)CN([C@@H](C)CO)S3(=O)=O)c1`, the cytotoxicity call is “inactive”.
Take `C[C@@H]1CN([C@H](C)CO)C(=O)c2cccc(NC(=O)Nc3cccc4ccccc34)c2O[C@H]1CN(C)C(=O)Nc1ccc(C(F)(F)F)cc1`: the cytotoxicity call was “inactive”.
In the case of `C[C@@H]1CN([C@@H](C)CO)C(=O)Cc2cc(NC(=O)NC3CCCCC3)ccc2O[C@H]1CN(C)Cc1ccc(Cl)c(Cl)c1`, the cytotoxicity call is “inactive”.
Under `C[C@H]1CN([C@@H](C)CO)C(=O)Cc2cc(NC(=O)Cn3cnnn3)ccc2O[C@@H]1CN(C)S(=O)(=O)c1ccc(F)cc1` stands “inactive”; under `Cc1ccc(S(=O)(=O)Nc2ccc3c(c2)C(=O)N([C@@H](C)CO)C[C@@H](C)[C@@H](CN(C)C(=O)Nc2ccccc2)OCCCC[C@@H](C)O3)cc1`, “inactive”.
Under `C[C@@H]1CN([C@H](C)CO)C(=O)c2cc(NC(=O)C3CCCCC3)ccc2O[C@@H](C)CCCCO[C@H]1CN(C)C(=O)c1ccccc1` stands “inactive”; under `O=C(C[C@H]1C=C[C@H](NC(=O)c2cnccn2)[C@H](CO)O1)NCc1ccccc1F`, “inactive”; under `Cn1cnnc1Sc1c([N+](=O)[O-])ncn1C`, “inactive”.
Under `O=C(Nc1cc(C(F)(F)F)cc(C(F)(F)F)c1)Nc1c(Br)cc(Br)cc1-c1nn[nH]n1` stands “inactive”; under `NNC(=O)c1ccncc1`, “inactive”; under `Cc1noc(C)c1NC(=O)Nc1cccc2c1O[C@H](CN(C)S(=O)(=O)c1cn(C)cn1)[C@@H](C)CN([C@H](C)CO)C2=O`, “inactive”.
As to `C[C@H](CO)N1C[C@H](C)[C@H](CN(C)Cc2ccc(Cl)c(Cl)c2)Oc2ccc(NC(=O)Nc3ccccc3)cc2C1=O`, the cytotoxicity call is “inactive”.
The result for `C[C@H]1CN([C@@H](C)CO)C(=O)Cc2cc(NS(=O)(=O)c3ccc(Cl)cc3)ccc2O[C@@H]1CN(C)Cc1ccc(Cl)c(Cl)c1` reads “inactive”; that for `O=C(C[C@H]1C[C@@H]2c3cc(NC(=O)c4ccc5c(c4)OCO5)ccc3O[C@@H]2[C@@H](CO)O1)NCCN1CCCCC1`, “inactive”; that for `COc1ccc(CN(C)C[C@H]2OCCCC[C@@H](C)Oc3ccc(NC(=O)Nc4ccc(F)cc4)cc3C(=O)N([C@H](C)CO)C[C@@H]2C)cc1`, “inactive”.
The result for `COc1ccc(C(=O)C=Cc2ccccc2)cc1` reads “active”; that for `C=CCOC(=O)[C@@H]1[C@@H]2C=C[C@]3(O2)[C@H](C(=O)N(CC=C)Cc2ccccc2)N(c2cccc(Cl)c2CO)C(=O)[C@@H]13`, “inactive”; that for `C[C@@H]1CN([C@@H](C)CO)C(=O)c2c(c3ccccc3n2C)-c2ccccc2CO[C@@H]1CN(C)C(=O)Nc1ccc(-c2ccccc2)cc1`, “inactive”.
The result for `Cc1c2oc3c(C)ccc(C(=O)N[C@@H]4C(=O)N[C@H](C(C)C)C(=O)N5CCC[C@H]5C(=O)N(C)CC(=O)N(C)[C@@H](C(C)C)C(=O)O[C@@H]4C)c3nc-2c(C(=O)N[C@@H]2C(=O)N[C@H](C(C)C)C(=O)N3CCC[C@H]3C(=O)N(C)CC(=O)N(C)[C@@H](C(C)C)C(=O)O[C@@H]2C)c(N)c1=O` reads “active”; that for `C[C@@H]1CN([C@@H](C)CO)C(=O)c2cc(NC(=O)Nc3cccc4ccccc34)ccc2O[C@@H](C)CCCCO[C@@H]1CN(C)Cc1ccccc1`, “active”.
Turning to `CC(C)(C)S(=O)N1Cc2cc(C(=O)N3CCN(Cc4ccccc4)CC3)nc(-c3cccc(-c4cc5ccccc5o4)c3)c2[C@H]1CCO` (stereo partly specified), the cytotoxicity call is “active”.
Turning to `Cc1ccc(S(=O)(=O)N[C@@H](Cc2ccccc2)C(=O)NCCn2cc(CN3C(=O)COC[C@H]3c3ccccc3)nn2)cc1`, the cytotoxicity call was “inactive”.
The result for `C[C@@H]1CN([C@@H](C)CO)C(=O)c2cc(-c3ccc(C(=O)N(C)C)cc3)cnc2O[C@H]1CN(C)C(=O)CN(C)C` reads “inactive”; that for `O=C(COP(=O)(O)O)[C@H](O)[C@@H](O)COP(=O)(O)O`, “inactive”; that for `CNC[C@@H]1CC[C@@H](N)[C@@H](O[C@H]2[C@H](O)[C@@H](O[C@H]3OC[C@](C)(O)[C@H](NC)[C@H]3O)[C@H](N)C[C@@H]2N)O1`, “inactive”.
The result for `C[C@@H]1CN([C@H](C)CO)C(=O)c2cccc(NC(=O)Nc3ccc(C(F)(F)F)cc3)c2O[C@@H]1CN(C)C(=O)Nc1ccc(C(F)(F)F)cc1` reads “inactive”; that for `Cc1cc2n(c(=O)c1C(N)=O)CCO2`, “inactive”.
Consider `C[C@@H]1CCCCO[C@@H](CN(C)C(=O)Nc2ccc(F)cc2)[C@@H](C)CN([C@H](C)CO)C(=O)c2cc(NC(=O)Nc3ccc(C(F)(F)F)cc3)ccc2O1`, for which the cytotoxicity call is “inactive”.
Under `Nn1c(CO)nc2ccccc21` stands “inactive”; under `C[C@H](CO)N1C[C@H](C)[C@@H](CN(C)C(=O)CN(C)C)Oc2cc(C#C[C@@H](C)O)ccc2S1(=O)=O`, “inactive”; under `Cc1ccc(S(=O)(=O)Nc2ccc3c(c2)C(=O)N([C@@H](C)CO)C[C@H](C)[C@H](CN(C)C(=O)Nc2cccc4ccccc24)OCCCC[C@H](C)O3)cc1`, “inactive”.
The result for `C[C@H](CO)N1C[C@H](C)[C@H](CN(C)S(=O)(=O)c2cn(C)cn2)Oc2c(NC(=O)C3CCCCC3)cccc2C1=O` reads “inactive”; that for `C[C@@H]1CCCCO[C@H](CN(C)Cc2ccc(C(F)(F)F)cc2)[C@H](C)CN([C@H](C)CO)C(=O)c2cc(NC(=O)NC3CCCCC3)ccc2O1`, “active”.
Under `C[C@@H]1CN([C@@H](C)CO)C(=O)c2ccccc2-c2ccccc2CO[C@@H]1CN(C)S(=O)(=O)c1cn(C)cn1` stands “inactive”; under `C[C@@H]1CCCCO[C@H](CN(C)S(=O)(=O)c2ccc(Cl)cc2)[C@H](C)CN([C@@H](C)CO)C(=O)c2cc(NS(=O)(=O)c3ccc(Cl)cc3)ccc2O1`, “active”.
Take `Cc1ccc(S(=O)(=O)Nc2ccc3c(c2)C(=O)N([C@@H](C)CO)C[C@H](C)[C@@H](CN(C)C(=O)Nc2cccc4ccccc24)OCCCC[C@H](C)O3)cc1`: the cytotoxicity call was “inactive”.
Under `C[C@H](O)C#Cc1ccc2c(c1)O[C@@H](CN(C)C(=O)c1ccncc1)[C@H](C)CN([C@@H](C)CO)S2(=O)=O` stands “inactive”.
Under `O=C(CN1CCOCC1)N[C@@H]1CC[C@H](CCn2cc(C3CCCC3)nn2)O[C@@H]1CO` stands “inactive”; under `C[C@H]1CN([C@@H](C)CO)C(=O)c2cc(NS(=O)(=O)c3cn(C)cn3)ccc2O[C@@H]1CN(C)S(C)(=O)=O`, “inactive”; under `C[C@@H]1CCCCO[C@H](CN(C)Cc2ccc(Cl)c(Cl)c2)[C@H](C)CN([C@@H](C)CO)C(=O)c2cc(NS(=O)(=O)c3ccc(Cl)cc3)ccc2O1`, “active”.
The result for `C[C@@H]1CCCCO[C@H](CN(C)S(=O)(=O)c2ccc(F)cc2)[C@@H](C)CN([C@H](C)CO)C(=O)c2cc(NS(=O)(=O)c3ccc(Cl)cc3)ccc2O1` reads “inactive”.
Regarding `CN1C(=O)c2cc(NC(=O)Nc3ccccc3F)ccc2OC[C@H]2O[C@@H](CC(=O)NCc3ccc(-c4ccccc4)cc3)CC[C@@H]21`, the cytotoxicity call is “inactive”.
The result for `COc1ccc(S(=O)(=O)Nc2ccc3c(c2)C(=O)N([C@H](C)CO)C[C@H](C)[C@H](CN(C)Cc2ccccc2)OCCCC[C@@H](C)O3)cc1` reads “inactive”; that for `Cc1ccc(S(=O)(=O)N(C)C[C@H]2OCCCC[C@H](C)Oc3ccc(NC(=O)Nc4cccc5ccccc45)cc3C(=O)N([C@@H](C)CO)C[C@H]2C)cc1`, “inactive”; that for `C[C@H](CO)N1C[C@H](C)[C@H](CN(C)CC2CC2)OCCCC[C@H](C)Oc2ccc(NC(=O)Nc3ccc(F)cc3)cc2C1=O`, “inactive”.
Under `CO[C@H]1CN(C)C(=O)c2cc(NC(=O)NC(C)C)ccc2OC[C@H](C)N(Cc2ccc(-c3ccccn3)cc2)C[C@H]1C` stands “inactive”; under `COc1ccc(S(=O)(=O)N2C[C@@H](O)COC[C@H]3O[C@@H](CC(=O)NCCCN4CCOCC4)CC[C@@H]32)cc1`, “inactive”.
The result for `C[C@@H]1CN([C@@H](C)CO)C(=O)c2c(c3ccccc3n2C)-c2ccccc2CO[C@H]1CN(C)C(=O)Nc1cccc(C(F)(F)F)c1` reads “active”.
In the case of `C[C@@H]1CN([C@H](C)CO)C(=O)Cc2cc(NC(=O)Nc3ccc(C(F)(F)F)cc3)ccc2O[C@@H]1CN(C)Cc1ccc2c(c1)OCO2`, the cytotoxicity call is “active”.
`CN(C)C(=O)N[C@H]1CN(S(C)(=O)=O)[C@H]2CCCO[C@@H]12`: the cytotoxicity call was “inactive”.
`COc1ccc(-c2cnc3c(c2)C(=O)N([C@@H](C)CO)C[C@H](C)[C@@H](CN(C)C(=O)C2CCOCC2)O3)cc1`: the cytotoxicity call is “inactive”.
The result for `C[C@@H]1CN([C@@H](C)CO)C(=O)Cc2cc(NC(=O)C3CC3)ccc2O[C@H]1CN(C)Cc1ccc(Oc2ccccc2)cc1` reads “inactive”; that for `COc1ccc(NC(=O)Nc2cccc3c2O[C@@H](CN(C)Cc2ccc(Cl)c(Cl)c2)[C@@H](C)CN([C@H](C)CO)C3=O)cc1`, “active”.
The result for `COc1ccc(NC(=O)Nc2ccc3c(c2)C(=O)N([C@@H](C)CO)C[C@@H](C)[C@@H](CN(C)C(=O)Nc2cccc4ccccc24)OCCCC[C@H](C)O3)cc1` reads “inactive”; that for `CN(C)CCCN1C(=O)[C@@H]2[C@@H](C1=O)[C@@H]1C=C[C@@H]2C1`, “inactive”.
The result for `C[C@H]1CN([C@@H](C)CO)C(=O)c2cccc(NS(=O)(=O)c3ccccc3)c2O[C@@H]1CN(C)Cc1ccc(Cl)c(Cl)c1` reads “inactive”; that for `C[C@@H]1CN([C@@H](C)CO)C(=O)c2cc(NC(=O)Nc3ccccc3)ccc2O[C@@H](C)CCCCO[C@@H]1CN(C)Cc1ccc(C(F)(F)F)cc1`, “active”; that for `C[C@@H]1CN([C@H](C)CO)C(=O)Cc2cc(NC(=O)Nc3ccc(C(F)(F)F)cc3)ccc2O[C@H]1CN(C)Cc1ccc(-c2ccccc2)cc1`, “active”.
With `COc1ccccc1-c1cnc2c(c1)C(=O)N([C@H](C)CO)C[C@H](C)[C@H](CN(C)C(=O)c1cccnc1)O2`, the cytotoxicity call is “inactive”.
With `CN(C)c1cc(CNCC(C)(C)C)c(O)c2c1C[C@H]1C[C@H]3[C@H](N(C)C)C(=O)[C@H](C(N)=O)C(=O)[C@@]3(O)C(=O)[C@@H]1C2=O`, the cytotoxicity call is “inactive”.
Under `Cc1noc(C)c1NC(=O)Nc1ccc2c(c1)C(=O)N([C@H](C)CO)C[C@H](C)[C@H](CN(C)CC1CCCCC1)OCCCC[C@H](C)O2` stands “inactive”; under `CO[C@H]1CN(C)C(=O)c2ccc(NC(=O)C3CC3)cc2OC[C@@H](C)N(C(=O)C2CCOCC2)C[C@H]1C`, “inactive”; under `O=C1C=CC(=O)N1`, “active”.
